The first assay concerns the target Solute carrier family 2, facilitated glucose transporter member 1 (Homo sapiens) (UniProt P11166). Nature of the assay: ST_JUDE_LEISH: Cytotoxicity at 2uM final concentration against transgenic Leishmania Mexicana promastigotes LmGLUT1 that are glucose transport deficient and complemented with the human glucose transporter GLUT1. Activity is measured by DNA content using SYBR green in vitro. The format is functional.
Sequence of Solute carrier family 2, facilitated glucose transporter member 1 (Homo sapiens) (P11166 whole entry): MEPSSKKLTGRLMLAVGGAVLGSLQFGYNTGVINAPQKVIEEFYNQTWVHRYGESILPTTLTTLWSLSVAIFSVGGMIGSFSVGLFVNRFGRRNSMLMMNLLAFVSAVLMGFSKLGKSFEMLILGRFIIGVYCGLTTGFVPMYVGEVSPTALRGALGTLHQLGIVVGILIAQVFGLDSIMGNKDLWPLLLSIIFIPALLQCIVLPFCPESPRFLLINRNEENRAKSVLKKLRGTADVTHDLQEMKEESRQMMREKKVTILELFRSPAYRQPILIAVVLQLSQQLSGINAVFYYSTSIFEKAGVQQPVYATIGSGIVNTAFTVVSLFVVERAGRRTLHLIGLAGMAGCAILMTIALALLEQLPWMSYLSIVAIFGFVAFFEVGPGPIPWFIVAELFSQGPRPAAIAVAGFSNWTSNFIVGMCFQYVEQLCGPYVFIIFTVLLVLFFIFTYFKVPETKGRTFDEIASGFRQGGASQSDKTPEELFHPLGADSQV
A word on the inhibition: it is the drop in the measured response relative to a control, in per cent. With `COCCOCCOCCn1ccc2c3c(N)nc(N)nc3ccc21`, the inhibition stood at 4.65%.
The same measure, in the same setting: for `Cn1cnc2c(Nc3ccncc3)nc(-c3ccc(OC(F)(F)F)cc3)nc21` the value was 2.51%; for `Cn1c(Nc2cc(C(C)(C)C)on2)nc2cc(Nc3ccnc(Nc4cccc(S(=O)(=O)N5CCOCC5)c4)n3)ccc21`, 5.63%; for `Cc1cc(N[C@@H](Cc2ccccc2)C(=O)NCCc2ccccc2)nc(NCCc2cccs2)n1`, 3.32%.
As for `CCC(C)NS(=O)(=O)c1ccc2nc(Nc3ccc(C)cc3)n(C3CCCCC3C)c2c1` (stereo not given), the inhibition worked out at 4.96%.
Regarding `CCCCN1CCN(CCCCNc2c3ccccc3nc3ccccc23)CC1`, the inhibition came to 36.8%.
As for `CCCCNCC(O)COc1ccccc1-c1ccc(N/N=C/c2cccc3ccccc23)nn1` (stereo not given), the inhibition worked out at 3.78%.
The same measure, in the same setting: the figure for `COc1ccc(O)c(C(=O)c2cc(C(=O)NC3CCCCC3)c(=O)n(C3CCCCC3)c2)c1` is 5.33%.
As to `COc1cccc(CNC(=O)NC2CCN(c3ccnc(Nc4ccc(F)cc4)n3)C2)c1` (stereo not given), the inhibition was -1.2%.
Same read-out and setting: the figure for `COc1ccc2c(NN=Cc3ccc(Cl)cc3)ccnc2c1` is 3.12%.
On the same count and under the same terms, the figure for `CS(=O)(=O)CCNCc1cccc(-c2cc3nccc(Nc4ccc(Oc5ccccc5)cc4)c3cc2Cl)c1` is -1.75%; for `Cc1cccc2nc(-c3ccc(-c4cccc(NC(=O)Nc5cccc(C#N)c5)c4)cc3)[nH]c12` it is 0.79%; for `Cc1ccc(-n2cc(CNCCc3nc(C)c[nH]3)c(-c3ccc(F)cc3)n2)cc1` it is 4.34%.
For the compound `O=C(OCC1CCN(Cc2ccccc2)C1)c1ccc(Cl)cc1` (stereo not given), the inhibition amounted to 0.47%.
The same measure, in the same setting: for `COc1ccccc1Cc1c(C)nc2nc(N)nc(N)c2c1C` the value was 6.33%.
`Oc1c(CN2CCCC(C(F)(F)F)C2)cc(Cl)c2ccccc12` (stereo not given): the inhibition is 1.85%.
Still for that read-out and setting: the figure for `COCCOc1ccc(Nc2nccc(-c3c(-c4cccc(NC(=O)c5c(F)cccc5F)c4)nn4ccccc34)n2)cc1F` is 7.82%; for `CCCCN(CCCC)CCCCCCNc1c2ccccc2nc2ccccc12` it is 28%.
With `COc1ccc2nc(-c3ccc(C(=O)NCCCN4CCN(c5cc(Cl)ccc5OC)CC4)cc3OC)[nH]c2c1`, the inhibition came out at 2.79%.
As for `Cc1cccc(Nc2c(-c3cc(Br)ccc3O)nc3ncccn23)c1`, the inhibition turned out to be 0.12%.
On the same count and under the same terms, the figure for `CC(O)C1CCCCN1C(=O)c1cccc(-c2cccc(-c3nc4ccccc4[nH]3)c2)c1` (stereo not given) is 0.78%; for `CCc1ccc(CN2CCC(NC(=O)c3ccc(-c4ccc(N(C)C)cc4)s3)CC2)cc1` it is 2.04%.
The same measure, in the same setting: the figure for `CCCCCCCN1CCC(CC(=O)Nc2ccnc3ccc(OC)cc23)C(CC)C1` (stereo not given) is -2.12%.
Same read-out and setting: the figure for `CCN(CC)/C(=N/C(=N)Nc1ccc(Cl)c(Cl)c1)NCCCCCCN/C(=N\C(=N)Nc1ccc(Cl)c(Cl)c1)N(CC)CC` is 1.15%.
As to `CCCNCc1ccc(-c2ccc(CN(CC3CCCO3)C(=O)C3CC(=O)c4ccccc43)cc2)nc1` (stereo not given), the inhibition worked out at 6.13%.
Turning to `CCCCCC(C)C(C)c1cc(O)c2c(c1)OC(C)(C)CC2(O)c1ccnn1C` (stereo not given), the inhibition amounted to 3.29%.
The same measure, in the same setting: for `CCOC(=O)c1ccc(-c2cnc(N)c(-c3nc4cccc(C)c4[nH]3)c2)cc1` the value was 6.18%; for `CCC(C)C(COC(=O)c1cc(OC)c(OC)c(OC)c1)N(C)CCN(C)C(COC(=O)c1cc(OC)c(OC)c(OC)c1)C(C)CC` (stereo not given), 1.76%.
The same measure, in the same setting: the figure for `Cc1cccc(C)c1C1CCN(CCCCNC(=O)c2cc3ccccc3[nH]2)CC1` is 1.79%.
`Cc1cc(C(=O)OCC(N)=O)c(C)n1-c1ccc(F)cc1`: the inhibition was -0.25%.
As for `COc1cc(C)nc2ccc(NC(=O)Nc3ccccc3[N+](=O)[O-])cc12`, the inhibition was found to be 2.28%.
On the same count and under the same terms, for `O=C(Nc1ccc(S(=O)(=O)N2CCCC2)cc1)c1cc(-c2cccnc2)nc2ccc(Cl)cc12` the value was 7.34%.
Consider `Cc1ccc(/C=C/C(=O)NC2CCC(N3CCC(c4ccccc4C)CC3)CC2)cc1F` (stereo not given), for which the inhibition turned out to be 15.1%.
On the same count and under the same terms, for `O=C(Cc1ccc(NC(=O)c2ccc(O)c(-c3ccc(Cl)c(Cl)c3)c2)cc1)NCCN1CCOCC1` the value was -2.69%; for `COc1ccc(CNC(=O)Nc2cc3cc(-c4ccc(CN5CCCC5)cc4)ccc3n3c(C)nnc23)cc1`, 2.37%.
Same read-out and setting: for `O=C(C1CC1)N1c2ccccc2CCc2ccccc21` the value was -0.93%; for `CC(C)C(NC(=O)Cc1cccc2ccccc12)C(=O)Nc1cccc(C#N)c1` (stereo not given), 2.08%; for `O=C(Nc1ccc(Oc2ccccc2)cc1)N[C@H]1CCN(Cc2ccc(OCCCN3CCCCC3)cc2)C1`, -2.21%.
`Cn1cc(CN2CCCC(COC(c3ccccc3)c3ccccc3)C2)cn1` (stereo not given): the inhibition was found to be 1.48%.
In the case of `CN(CCC(O)c1ccc(Cl)c(Cl)c1)CC1CC1C(=O)c1ccccc1` (stereo not given), the inhibition was 4.57%.

The target in the next assay is Hexose transporter 1 (Plasmodium falciparum) (UniProt O97467). Nature of the assay: ST_JUDE_LEISH: Cytotoxicity at 2uM final concentration against transgenic Leishmania Mexicana promastigotes LmPfHT that are glucose transport deficient and complemented with the Plasmodium falciparum hexose transporter. Activity is measured by DNA content using SYBR green in vitro. Format: functional.
`COCCOCCOCCn1ccc2c3c(N)nc(N)nc3ccc21`: the inhibition amounted to 1.94%.
Same read-out and setting: for `Cn1cnc2c(Nc3ccncc3)nc(-c3ccc(OC(F)(F)F)cc3)nc21` the value was 1.84%.
Consider `Cn1c(Nc2cc(C(C)(C)C)on2)nc2cc(Nc3ccnc(Nc4cccc(S(=O)(=O)N5CCOCC5)c4)n3)ccc21`, for which the inhibition worked out at 2.67%.
Still for that read-out and setting: the figure for `Cc1cc(N[C@@H](Cc2ccccc2)C(=O)NCCc2ccccc2)nc(NCCc2cccs2)n1` is 0.76%; for `CCC(C)NS(=O)(=O)c1ccc2nc(Nc3ccc(C)cc3)n(C3CCCCC3C)c2c1` (stereo not given) it is 3.92%.
Still for that read-out and setting: for `CCCCN1CCN(CCCCNc2c3ccccc3nc3ccccc23)CC1` the value was 43.1%; for `CCCCNCC(O)COc1ccccc1-c1ccc(N/N=C/c2cccc3ccccc23)nn1` (stereo not given), 3.6%.
The same measure, in the same setting: the figure for `COc1ccc(O)c(C(=O)c2cc(C(=O)NC3CCCCC3)c(=O)n(C3CCCCC3)c2)c1` is 4.33%; for `COc1cccc(CNC(=O)NC2CCN(c3ccnc(Nc4ccc(F)cc4)n3)C2)c1` (stereo not given) it is -0.35%; for `COc1ccc2c(NN=Cc3ccc(Cl)cc3)ccnc2c1` it is 2.42%.
In the case of `CS(=O)(=O)CCNCc1cccc(-c2cc3nccc(Nc4ccc(Oc5ccccc5)cc4)c3cc2Cl)c1`, the inhibition is 0.05%.
Turning to `Cc1cccc2nc(-c3ccc(-c4cccc(NC(=O)Nc5cccc(C#N)c5)c4)cc3)[nH]c12`, the inhibition was -0.19%.
Still for that read-out and setting: for `Cc1ccc(-n2cc(CNCCc3nc(C)c[nH]3)c(-c3ccc(F)cc3)n2)cc1` the value was 3.49%.
On the same count and under the same terms, for `O=C(OCC1CCN(Cc2ccccc2)C1)c1ccc(Cl)cc1` (stereo not given) the value was 1.6%; for `COc1ccccc1Cc1c(C)nc2nc(N)nc(N)c2c1C`, 4.07%.
The same measure, in the same setting: for `Oc1c(CN2CCCC(C(F)(F)F)C2)cc(Cl)c2ccccc12` (stereo not given) the value was 2.27%; for `COCCOc1ccc(Nc2nccc(-c3c(-c4cccc(NC(=O)c5c(F)cccc5F)c4)nn4ccccc34)n2)cc1F`, 10.9%; for `CCCCN(CCCC)CCCCCCNc1c2ccccc2nc2ccccc12`, 22.7%.
As for `COc1ccc2nc(-c3ccc(C(=O)NCCCN4CCN(c5cc(Cl)ccc5OC)CC4)cc3OC)[nH]c2c1`, the inhibition is 1.93%.
For the compound `Cc1cccc(Nc2c(-c3cc(Br)ccc3O)nc3ncccn23)c1`, the inhibition is -0.3%.
Still for that read-out and setting: for `CC(O)C1CCCCN1C(=O)c1cccc(-c2cccc(-c3nc4ccccc4[nH]3)c2)c1` (stereo not given) the value was 0.15%; for `CCc1ccc(CN2CCC(NC(=O)c3ccc(-c4ccc(N(C)C)cc4)s3)CC2)cc1`, 1.82%.
For the compound `CCCCCCCN1CCC(CC(=O)Nc2ccnc3ccc(OC)cc23)C(CC)C1` (stereo not given), the inhibition was -1.03%.
With `CCN(CC)/C(=N/C(=N)Nc1ccc(Cl)c(Cl)c1)NCCCCCCN/C(=N\C(=N)Nc1ccc(Cl)c(Cl)c1)N(CC)CC`, the inhibition was -1.65%.
With `CCCNCc1ccc(-c2ccc(CN(CC3CCCO3)C(=O)C3CC(=O)c4ccccc43)cc2)nc1` (stereo not given), the inhibition was determined as 3.74%.
On to `CCCCCC(C)C(C)c1cc(O)c2c(c1)OC(C)(C)CC2(O)c1ccnn1C` (stereo not given), for which the inhibition was found to be 3.23%.
Turning to `CCOC(=O)c1ccc(-c2cnc(N)c(-c3nc4cccc(C)c4[nH]3)c2)cc1`, the inhibition was 6.96%.
Same read-out and setting: for `CCC(C)C(COC(=O)c1cc(OC)c(OC)c(OC)c1)N(C)CCN(C)C(COC(=O)c1cc(OC)c(OC)c(OC)c1)C(C)CC` (stereo not given) the value was 1.28%; for `Cc1cccc(C)c1C1CCN(CCCCNC(=O)c2cc3ccccc3[nH]2)CC1`, 0.17%.
Same read-out and setting: for `Cc1cc(C(=O)OCC(N)=O)c(C)n1-c1ccc(F)cc1` the value was 6.13%.
For `COc1cc(C)nc2ccc(NC(=O)Nc3ccccc3[N+](=O)[O-])cc12`, the inhibition turned out to be 0.56%.
For the compound `O=C(Nc1ccc(S(=O)(=O)N2CCCC2)cc1)c1cc(-c2cccnc2)nc2ccc(Cl)cc12`, the inhibition came to 2.97%.
For the compound `Cc1ccc(/C=C/C(=O)NC2CCC(N3CCC(c4ccccc4C)CC3)CC2)cc1F` (stereo not given), the inhibition was 17.5%.
Still for that read-out and setting: the figure for `O=C(Cc1ccc(NC(=O)c2ccc(O)c(-c3ccc(Cl)c(Cl)c3)c2)cc1)NCCN1CCOCC1` is -1.17%.
In the case of `COc1ccc(CNC(=O)Nc2cc3cc(-c4ccc(CN5CCCC5)cc4)ccc3n3c(C)nnc23)cc1`, the inhibition came to 0.34%.
For `O=C(C1CC1)N1c2ccccc2CCc2ccccc21`, the inhibition is -0.1%.
Same read-out and setting: for `CC(C)C(NC(=O)Cc1cccc2ccccc12)C(=O)Nc1cccc(C#N)c1` (stereo not given) the value was 3.27%.
On the same count and under the same terms, the figure for `O=C(Nc1ccc(Oc2ccccc2)cc1)N[C@H]1CCN(Cc2ccc(OCCCN3CCCCC3)cc2)C1` is -1.17%; for `Cn1cc(CN2CCCC(COC(c3ccccc3)c3ccccc3)C2)cn1` (stereo not given) it is 2.93%.
Still for that read-out and setting: the figure for `CN(CCC(O)c1ccc(Cl)c(Cl)c1)CC1CC1C(=O)c1ccccc1` (stereo not given) is 4.62%.

The record behind these values is ChEMBL document CHEMBL3433997, “St. Jude Leishmania screening dataset” (2016).
